Data on six compounds can be found in PubChem BioAssay (NCI).

This is part of a sample that, as a whole, favours compounds with a hit. Of some 79,000 tested, about 15% had one in any assay. Values without a mark were called inactive. The source made the active and inactive calls. No stated cut-off is given here; in the data, active means growth inhibition above about 70%; inactive means the rest.

Test [1] is described as follows: NCI Yeast Anticancer Drug Screen. Data for the rad50 strain (AID 155).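 Further: 0% = growth of vehicle-only cultures of the same strain.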 The note with it: S. cerevisiae rad50 strain growth inhibition, active compounds read high. In a few lines:
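Yeast carrying a defined DNA repair defect were exposed to test compounds, and growth was compared with vehicle-treated controls to give percent inhibition.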

Test [2] can be described thus: NCI Yeast Anticancer Drug Screen. Data for the mec2-1 strain (AID 157). The note with it: S. cerevisiae mec2-1 strain, active compounds read high. The method in brief:
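Vehicle-treated cultures served as reference for growth inhibition of compound-exposed mec2-1 yeast.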

Test [3] can be described thus: NCI Yeast Anticancer Drug Screen. Data for the sgs1 mgt1 strain (AID 161).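 Further: 0% = growth of cultures given vehicle only.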 The note with it: S. cerevisiae sgs1 mgt1 strain, active compounds read high. The method in brief: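 Test agents were incubated with a DNA-repair-mutant yeast strain. Growth was then read and compared against vehicle-treated controls.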
Test [4] in a line: NCI Yeast Anticancer Drug Screen. Data for the cln2 rad14 strain (AID 165).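 Further: 0% = growth equal to vehicle treated cultures.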 Particulars: S. cerevisiae cln2 rad14 strain, active compounds read high. In a few lines:
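Each compound was tested on cln2 rad14 yeast. Inhibition of growth was calculated against vehicle-exposed controls.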

Test [5] is described as follows: NCI Yeast Anticancer Drug Screen. Data for the bub3 strain (AID 167). Particulars: S. cerevisiae bub3 mutant strain, active compounds read high. In a few lines:
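Compounds were applied to a genetically altered yeast strain carrying a cell-cycle control defect. Growth inhibition was scored against vehicle-treated controls.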

A short description of test [6]: NCI Yeast Anticancer Drug Screen. Data for the mlh1 rad18 strain (AID 175). Particulars: S. cerevisiae mlh1 rad18 strain growth inhibition, active compounds read high. The method in brief: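 Vehicle-treated cultures served as the reference for growth inhibition in a yeast strain carrying DNA damage repair alterations exposed to each compound.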
Setting [7] is: at 5.0 µM (retest, dose inferred, filed as 0.5).
The mark [8] stands for this setting: at 50.0 µM (retest, dose inferred, filed as 5.0).

As to `O=C1C=C(Br)C(=O)C(Br)=C1`, the growth inhibition in test [1] (setting [7]) is 25%; in test [1] (setting [8]) it was 99% (active); in test [1] (at 50.0 µM), 93.8% (active); in test [2] (setting [7]), 21%; in test [2] (setting [8]), 99% (active); in test [2] (at 50.0 µM), 99.6% (active). In addition, the growth inhibition in test [3] (setting [7]) was 13%; in test [3] (setting [8]) it was 98% (active); in test [3] (at 50.0 µM), 99.3% (active); in test [4] (setting [7]), 28%; in test [4] (setting [8]), 86% (active); in test [4] (at 50.0 µM), 25.7%. For the same compound, the growth inhibition in test [5] (setting [7]) was 31%; in test [5] (setting [8]) it was 99% (active); in test [5] (at 50.0 µM), 94.2% (active); in test [6] (setting [7]) it was 40%; in test [6] (setting [8]) it was 99% (active); in test [6] (at 50.0 µM), 97.5% (active).
`CCCCCCC(C)c1ccccc1O` (stereo not drawn) (tested in a mixture with another compound): the growth inhibition was 25% in test [1] (setting [7]); 96% (active) in test [1] (setting [8]); 92.2% (active) in test [1] (at 50.0 µM); 24% in test [2] (setting [7]); 100% (active) in test [2] (setting [8]); 94% (active) in test [2] (at 50.0 µM). Moreover, the growth inhibition is 25% in test [3] (setting [7]); 100% (active) in test [3] (setting [8]); 94% (active) in test [3] (at 50.0 µM); 25% in test [4] (setting [7]); 100% (active) in test [4] (setting [8]); 93.6% (active) in test [4] (at 50.0 µM). The growth inhibition in test [5] (setting [7]) was 37%; in test [5] (setting [8]), 99% (active); in test [5] (at 50.0 µM), 93% (active); in test [6] (setting [7]), 38%; in test [6] (setting [8]) it was 99% (active); in test [6] (at 50.0 µM) it was 92.2% (active).
Turning to `c1ccc(/C(=N\Nc2nc3ccccc3s2)c2ccccn2)cc1`, the growth inhibition is 0% in test [1] (setting [7]); 88% (active) in test [1] (setting [8]); 71.7% (active) in test [1] (at 50.0 µM); 9% in test [2] (setting [7]); 79% (active) in test [2] (setting [8]); 73.5% (active) in test [2] (at 50.0 µM). The growth inhibition is -6% in test [3] (setting [7]); 90% (active) in test [3] (setting [8]); 75.4% (active) in test [3] (at 50.0 µM); -17% in test [4] (setting [7]); 75% (active) in test [4] (setting [8]); 79.7% (active) in test [4] (at 50.0 µM). In addition, the growth inhibition in test [5] (setting [7]) was -6%; in test [5] (setting [8]) it was 87% (active); in test [5] (at 50.0 µM) it was 78.7% (active); in test [6] (setting [7]), 11%; in test [6] (setting [8]), 89% (active); in test [6] (at 50.0 µM), 81.3% (active).
In the case of `O=C(CC1(O)C(=O)Nc2c(Cl)cc(Cl)cc21)c1ccc(Cl)cc1` (stereo not drawn), the growth inhibition in test [1] (setting [7]) is 0%; in test [1] (setting [8]), 87% (active); in test [1] (at 50.0 µM), 85% (active); in test [2] (setting [7]), -1%; in test [2] (setting [8]) it was 91% (active); in test [2] (at 50.0 µM), 70.3% (active). Also, the growth inhibition in test [3] (setting [7]) was 3%; in test [3] (setting [8]) it was 98% (active); in test [3] (at 50.0 µM) it was 81% (active); in test [4] (setting [7]), -3%; in test [4] (setting [8]), 96% (active); in test [4] (at 50.0 µM) it was 82.5% (active). Further, the growth inhibition was -3% in test [5] (setting [7]); 93% (active) in test [5] (setting [8]); 71.5% (active) in test [5] (at 50.0 µM); -1% in test [6] (setting [7]); 97% (active) in test [6] (setting [8]); 93.8% (active) in test [6] (at 50.0 µM).
`O=C(O)/C(=C/c1c(O)ccc2ccccc12)c1csc(-c2nc(/C(=C\c3c(O)ccc4ccccc34)C(=O)O)cs2)n1`: the growth inhibition in test [1] (setting [7]) is 74% (active); in test [1] (setting [8]), 74% (active); in test [1] (at 50.0 µM), 89.6% (active); in test [2] (setting [7]) it was 48%; in test [2] (setting [8]), 48%; in test [2] (at 50.0 µM), 92% (active). Also, the growth inhibition in test [3] (setting [7]) is 74% (active); in test [3] (setting [8]) it was 74% (active); in test [3] (at 50.0 µM) it was 92% (active); in test [4] (setting [7]), 46%; in test [4] (setting [8]), 46%; in test [4] (at 50.0 µM), 90% (active). Further, the growth inhibition in test [5] (setting [7]) is 49%; in test [5] (setting [8]), 49%; in test [5] (at 50.0 µM), 90.2% (active); in test [6] (setting [7]) it was 68%; in test [6] (setting [8]), 68%; in test [6] (at 50.0 µM), 88% (active).
Turning to `COC1(OC)OC2=C(OC1(OC)OC)c1ccccc1C2=O`, the growth inhibition in test [1] (setting [7]) was 8%; in test [1] (setting [8]), 12%; in test [1] (at 50.0 µM), 37.9%; in test [2] (setting [7]), 9%; in test [2] (setting [8]), 14%; in test [2] (at 50.0 µM) it was -13.1%. Also, the growth inhibition in test [3] (setting [7]) is 5%; in test [3] (setting [8]), 7%; in test [3] (at 50.0 µM) it was -11.8%; in test [4] (setting [7]), 5%; in test [4] (setting [8]) it was 3%; in test [4] (at 50.0 µM), -15.2%. Besides, the growth inhibition in test [5] (setting [7]) was 4%; in test [5] (setting [8]) it was 8%; in test [5] (at 50.0 µM), -16.6%; in test [6] (setting [7]) it was 14%; in test [6] (setting [8]) it was 12%; in test [6] (at 50.0 µM), -55.2%.
